High-throughput results from PubChem BioAssay.
Only some compounds are listed: those with a hit (about 12% of all), similar ones and a draw of the others.
G9a inh: G9a (human) methyltransferase inhibition; G9a H3K9 monomethylation, AlphaScreen, 2 h; Potency, µM (doses to about 102 µM), inactives show at the top dose activity, negative = inhibition, hits mostly inhibitors; 350,000 tested, 8.8% active; AID 504332; also: % is scaled to controls: 0 for no effect and ±100 for the full control effect; nearly all actives have a fitted effect of over 75% in size
Target sequence (Q96KQ7 913-1193 limits assumed): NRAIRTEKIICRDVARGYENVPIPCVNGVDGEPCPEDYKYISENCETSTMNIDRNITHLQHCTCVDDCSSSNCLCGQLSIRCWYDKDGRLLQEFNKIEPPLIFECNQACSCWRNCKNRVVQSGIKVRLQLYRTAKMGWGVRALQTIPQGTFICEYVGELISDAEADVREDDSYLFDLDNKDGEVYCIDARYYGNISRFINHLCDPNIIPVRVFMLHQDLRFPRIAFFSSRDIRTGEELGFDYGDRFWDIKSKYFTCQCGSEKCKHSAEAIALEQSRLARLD
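Enzyme 20 nM + cpd, 15 min RT; add b-H3K9 pep 500 nM / SAM 20 uM; 2 h RT; anti-H3K9me1 Ab 0.5 ug/mL + SA donor / anti-rabbit acceptor beads 20 ug/mL each, 10 min; AlphaScreen read.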
BAZ2B block: BAZ2B (human) inhibition | Potency, µM (series often up to 114 µM), inactives show at the top dose activity change, negative = inhibition, actives largely listed as inhibitors | AID 504333 | 360,000 tested, 4.4% active | AlphaScreen BAZ2B-H3K14Ac peptide displacement; also: % is scaled to controls: 0 for no effect and ±100 for the full control effect; nearly all actives have a fitted effect of over 60% in size
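BAZ2B 50 nM plus b-H3(5-23)K14Ac 50 nM, PBS pH 7.4/0.01% Tween-20, 30 min RT; compound added (max 110 uM), 30 min RT; streptavidin donor/Ni-chelate acceptor beads 10 ug/mL final, 20 min dark; AlphaScreen read.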
Sfp PPTase inh: Sfp phosphopantetheinyl transferase inhibition; Q9F4F7; Biochemical Sfp PPTase activity, qHTS; Potency, µM, for the others: largest response in the series, negative = inhibition, most hits filed as inhibitors; 310,000 tested, 3.5% active;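 also: the enzyme is Sfp with the accession as filed and its product quenches rhodamine fluorescence; 0% = enzyme reaction without inhibitor and -100% = no enzyme wells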
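With Hepes-Na pH 7.6 buffer containing 10 mM MgCl2, Sfp (15 nM) modified BHQ-2-YbbR (12.5 uM) using rhodamine-CoA (5 uM). Two reads 30 minutes apart at 525/598 nm yielded each well's rate.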
JMJD2A Tudor: JMJD2A Tudor domain (human) inhibition; O75164; AlphaScreen JMJD2A-Tudor / H3K4me3 peptide binding; Potency, µM (series often up to 114 µM), for the others: at the top dose activity change, negative = inhibition, actives largely listed as inhibitors; 390,000 tested, 4.4% active; also: % is scaled to controls: 0 for no effect and ±100 for the full control effect; nearly all actives have a fitted effect of over 50% in size
HP1b binding inh: blocks HP1-beta chromodomain binding to methylated histone tails; Potency, µM (highest dose often 114 µM), inactives show top-dose activity change, negative = inhibition, most hits filed as inhibitors; AlphaScreen HP1-beta / biotin-H3K9me3 peptide binding; 390,000 tested, 0.56% active; also: nearly all actives have a fitted effect of over 70% in size
Target sequence (P83916 whole entry, looked up): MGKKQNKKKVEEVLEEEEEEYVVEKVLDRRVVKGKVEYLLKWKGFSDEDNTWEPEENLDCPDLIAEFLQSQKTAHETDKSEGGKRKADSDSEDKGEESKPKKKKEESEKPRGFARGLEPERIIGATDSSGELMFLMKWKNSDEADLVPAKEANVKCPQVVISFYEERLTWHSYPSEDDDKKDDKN
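Compound inhibition of the preformed complex between 50 nM HP1-beta and 50 nM biotinylated H3K9me3 peptide was read by AlphaScreen. Buffer was PBS pH 7.4 with 0.01% Tween-20. Incubations ran 30 min at room temperature, with 10 ug/mL donor/acceptor beads.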
* = called active by the depositor; u = inconclusive; x = not tested or not shown; ! = not active in a repeat; [ ] = another dose, or the depositor's remark. Calls follow the shape of the dose curve; as a rule, active = well fitted curve in the direction sought with a large enough effect; inconclusive = small, poorly fitted or top-dose-only effect, or another doubt; inactive = no such curve, though single readings can be large; an effect the other way counts as inactive or inconclusive. Potency is read from the fitted curve at half-maximal effect.

SMILES	G9a inh	BAZ2B block	Sfp PPTase inh	JMJD2A Tudor	HP1b binding inh
NS(=O)(=O)c1ccc(NNC(=O)c2cccs2)cc1	10µM*	-2.9%	u	7.1%	47.1%
Cc1ccc(/C=N/n2c(-c3ccncc3)n[nH]c2=S)cc1	1.41µM*	-32.5%	u	2.24µM*	6.7%
NS(=O)(=O)c1ccc(NC(=O)C2Cc3ccccc3CN2C(=O)c2ccco2)cc1 (configuration not stated)	50.1µM*	50.1µM*	-22.3%	39.8µM*	u
CN(CC(=O)Nc1cccc(F)c1)C(=O)c1ccc(N2CCCC2)c([N+](=O)[O-])c1	50.1µM*	u	x	u	-21.6%
O=C1/C(=C\c2ccccn2)SC(=S)N1Nc1ncc(C(F)(F)F)cc1Cl	10µM*	79.4µM*	50.1µM*	56.2µM*	-33.2%
CCS(=O)c1ccccc1C(=O)OCC(=O)N1CCC(c2ccccc2)=N1 (configuration not stated)	x	x	x	-6.9%	35.0%
O=C(CSc1nnc(COc2ccc(Cl)cc2)o1)Nc1ccc(N2CCOCC2)cc1	31.6µM*	4.0%	x	-6.2%	15.4%
Cc1cc(C(c2cc(C)c(N)c(C)c2)c2ccco2)cc(C)c1N	x	x	x	79.4µM*	79.4µM*
Cc1cc(C(=O)COC(=O)Cc2n[nH]c(=O)c3ccccc23)c(C)n1-c1ccc2c(c1)OCCO2	50.1µM*	-10.9%	-12.9%	-30.9%	3.7%
CC(=O)c1ccc(NS(=O)(=O)Cc2ccccc2)cc1	9.6%[59 µM]	1.2%	25.5%	-17.8%	60.1%
CC(=O)C(C(C)=O)C1(O)C(=O)c2ccccc2C1=O	50.1µM*	-2.2%	-15.0%	-5.5%	51.3%
Cc1cccc(OCc2nnc(SCC(=O)NCCc3ccccc3)o2)c1	10.7%	-15.3%	19.6%	-1.3%	24.3%
O=C(Nc1nnc(-c2ccco2)o1)c1ccc2ccccc2c1	-4.1%[59 µM]	8.2%	12.7%	-15.2%[57.1 µM]	48.1%
CC(C)(C)S(=O)(=O)/C(C#N)=N/Nc1ccc(S(N)(=O)=O)cc1	-23.8%	-23.1%	8.2%	89.1µM*	26.6%
O=C(NCN1CCc2ccccc2C1)c1cnccn1	22.0%[59 µM]	15.3%	2.7%	6.31µM*	10.4%
O=C(NN=C1CCCCCCCCCCC1)c1ccncc1	11.6%[59 µM]	u	-28.8%	28.2µM*	38.2%
CN1C(=O)CC(=O)N(C)c2cc(S(=O)(=O)N(C)Cc3ccccc3)ccc21	u	-5.1%	89.1µM*	-27.6%	u
Cc1ccccc1-n1c(SCC(=O)N2CCN(c3ccccc3)CC2)nnc1-c1ccncc1	44.7µM*	11.6%	-8.8%	-22.2%	20.1%
COc1ccc(Cl)cc1NC(=O)CSc1cn(CC(=O)N2CCCCCC2)c2ccccc12	u	-19.2%	x	-20.5%	12.1%
O=C(Oc1c(CN2CCOCC2)cc(Cl)c2cccnc12)c1ccccc1F	-46.5%	3.55µM*	13.2%	25.1µM*	2.5%
COc1cccc(NC(=O)CSc2nnc(-c3cc(C)[nH]n3)n2N)c1	-4.2%[0.0925 µM]	-18.7%	7.4%	-3.0%	34.6%
Cc1ccccc1N(CC(=O)N1CCc2ccccc2C1)S(C)(=O)=O	12.0%	9.4%	1.8%	-2.3%	38.8%
COCCNC(=O)CN1C(=O)c2cccnc2Sc2ccccc21	6.5%[59 µM]	-17.1%	x	-8.0%	5.8%
O=C(Nc1ccc(C(=O)Nc2ccc(C(=O)Nc3ccc(S(=O)(=O)O)c4cc(S(=O)(=O)O)cc(S(=O)(=O)O)c34)cc2)cc1)Nc1ccc(C(=O)Nc2ccc(C(=O)Nc3ccc(S(=O)(=O)O)c4cc(S(=O)(=O)O)cc(S(=O)(=O)O)c34)cc2)cc1	1.26µM*	x	u	x	x
Cc1ccc(OCC(=O)N2CC(C)CC(C)C2)c([N+](=O)[O-])n1 (configuration not stated)	x	x	x	-2.1%	18.5%[57 µM]
CCOc1c(Cl)cc(CNc2nnnn2C)cc1OC	13.0%	9.3%	28.0%	-10.3%	18.1%
O=c1c2[nH]cnc2n(-c2cccc(F)c2)c(=O)n1Cc1ccccc1	12.6%	-16.2%	-14.6%	-3.9%	52.4%
COc1cccc(NC(=O)Nc2ccncc2)c1	15.3%	31.4%	-1.0%	-8.6%	3.3%
CCc1c2c(nc3cccc(C(C)C)c13)-c1cccc(=O)n1C2	x	x	-3.5%	x	x
Cc1nc(NCCc2ccc(S(N)(=O)=O)cc2)c2c3c(sc2n1)CCC3	-36.5%[59 µM]	0.7%	9.6%	-17.2%	7.7%
